Compound activity as filed in PubChem BioAssay.
Most compounds without a hit are left out; they make up all but 7.3% or so of the library.
HCMV antiviral = qHTS Assay for inhibitors of the human cytomegalovirus (HCMV) | HFF cells, HCMV-luciferase reporter, 72 h; hits give low values | activity change, negative = inhibition, % at 57.5 µM | 410,000 compounds, 4.5% hits | AID 1259415, 2018; in the data active = activity change below about -60%; inconclusive = no clear call, values can overlap the other calls; inactive = above about -39%
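After 16 h attachment at 37C, HFF cells received test compound and HCMV-luciferase (1 PFU/cell); reporter luminescence read 72 h later, data normalized against buffer-only and known inhibitor Salinomycin.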
AmpC inh detg = qHTS Inhibitors of AmpC Beta-Lactamase (assay with detergent). Potency, µM (titrated, usually from 114 µM), for inactives: at the top dose activity change, negative = inhibition, most hits filed as inhibitors. AmpC hydrolysis of nitrocefin, absorbance 480 nm, 0.01% Triton. AID 485294, 2010. P00811. 370,000 compounds, 0.041% hits;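 note: potency is the fitted concentration of half-maximal effect; 0% = no-compound wells and -100% = no-enzyme wells; nearly all actives have a fitted effect of over 25% in size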
Target sequence (P00811 whole entry, looked up): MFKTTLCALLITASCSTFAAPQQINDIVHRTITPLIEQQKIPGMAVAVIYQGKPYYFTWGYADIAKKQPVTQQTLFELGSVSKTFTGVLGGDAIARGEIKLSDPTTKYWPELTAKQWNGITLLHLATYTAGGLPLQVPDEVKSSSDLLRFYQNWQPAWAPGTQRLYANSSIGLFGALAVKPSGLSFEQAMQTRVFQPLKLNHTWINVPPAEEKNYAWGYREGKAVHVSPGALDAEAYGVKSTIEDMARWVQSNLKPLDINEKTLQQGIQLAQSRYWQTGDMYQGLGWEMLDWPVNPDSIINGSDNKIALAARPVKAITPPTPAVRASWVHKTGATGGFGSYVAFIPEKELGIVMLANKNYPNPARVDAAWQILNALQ
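AmpC (5.3 nM in the dispensed reagent) in 20 mM phosphate pH 7.0 with 0.01% (detergent screen) or 0.0001% Triton X-100 was preincubated with compounds for 15 min at room temperature. Nitrocefin was then added from an 800 uM solution, and hydrolysis was followed at 480 nm.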
AmpC no deterg = qHTS Inhibitors of AmpC Beta-Lactamase (assay without detergent) | 330,000 compounds, 0.52% hits | AmpC nitrocefin hydrolysis, absorbance 480 nm, 0.0001% Triton | P00811 | AID 485341, 2010 | Potency, µM (top dose mostly 57.1 µM), for inactives: top-dose activity change, negative = inhibition, hits mostly inhibitors;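 note: potency is the fitted concentration of half-maximal effect; plate controls were no compound for no effect and no enzyme for full effect; nearly all actives have a fitted effect of over 20% in size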
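20 mM phosphate pH 7.0 + 0.01% (detergent screen) or 0.0001% Triton X-100; 5.3 nM AmpC reagent; cpd preinc 15 min RT; nitrocefin (800 uM stock) to start; A480 q20 s × 4 min; Activity was normalised to no-enzyme and no-compound control wells.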
FMDV inh = High Throughput Screening for Foot and Mouth Disease Virus Antivirals; FMDV antiviral cell-based qHTS; Potency, µM (titrated, usually from 57.9 µM), for inactives: at the top dose activity change, negative = inhibition, actives largely listed as inhibitors; 410,000 compounds, 1.2% hits; AID 1159524, 2015; calls by dose curve; tested in HEK293T cells; note: read-out not given here; potency is the fitted concentration of half-maximal effect; nearly all actives have a fitted effect of over 45% in size
HCV inhibitor = qHTS Assay for Inhibitors of Hepatitis C Virus (HCV) | Huh7.5.1 HCVcc-Cre infection, luciferase reporter, 44 h | AID 651820, 2012 | 340,000 compounds, 3.4% hits | Potency, µM (highest dose often 41.8 µM), without a hit: top-dose activity change, negative = inhibition, most hits filed as inhibitors; note: potency is the fitted concentration of half-maximal effect
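Seed cells (1,000/well) for 4 h; treat with compound and infect with HCVcc-Cre, moi about 0.5. Incubate 44 h, then detect luciferase activity.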
The depositor's hits bear a star; ? = inconclusive; . = no result shown. Unless noted, calls come from the whole dose curve; as a rule, active = well fitted curve in the direction sought with a large enough effect; inconclusive = small, poorly fitted or top-dose-only effect, or another doubt; inactive = no such curve, though single readings can be large; an effect the other way counts as inactive or inconclusive. Unless noted, % is set by controls: 0 for no effect and ±100 for the full control effect.

SMILES	HCMV antiviral	AmpC inh detg	AmpC no deterg	FMDV inh	HCV inhibitor
CCCCc1nc2ccccc2c(=O)n1NC(=O)c1c(O)c2c(n(CC(C)C)c1=O)CCCC2	-79.1*	-12.8%	-2.7%	-24.6%	-2.1%
O=C(NCCc1ccccc1)O[C@H]1CC[C@@]23CCCN2C(=O)CCC[C@H]3[C@H]1Cc1ccccc1	-3.4	.	.	.	.
Cc1cccc(NCc2ccc(O)c3ncccc23)c1	-84.0*	4.9%	-14.9%	-21.3%	7.08µM*
C=CCSC1=N/C(=C\c2cccnc2)C(=O)N1c1ccc(OC)cc1	-18.5	-8.9%	0.2%	?	?
COc1ccc(NC(=O)c2cccc(Cn3cc(Br)c([N+](=O)[O-])n3)c2)c(C)c1	-18.2	3.2%	-10.4%	-13.0%	10µM*
CCn1cc(C(=O)NCCCOC)c(=O)c2cc(S(=O)(=O)N3CCc4ccccc4C3)ccc21	-15.2	2.3%	.	-18.0%	.
CCCCN(C)C(=O)C1CCC(CNS(=O)(=O)c2ccc3c(c2)CC(C)N3C(=O)C2CC2)CC1 (centres undefined)	?	0.2%	169.7%	?	?
O=C(/C=C/c1ccccn1)c1cc(Cl)cc(Cl)c1O	-36.5	2.4%	-30.1%	-22.1%	12.6µM*
O=C(NCc1ccccc1)C(Nc1ccccc1)c1ccccc1F (centres undefined)	-8.2	.	.	.	.
c1ccc(-n2cnc3ccccc32)nc1	?	-12.4%	-12.2%	8.8%	-22.8%
CC(CC(=O)NCc1ccccc1)C1CCCO1 (centres undefined)	43.5	-10.6%	-16.1%	46.7%	12.6%
COc1cc(OC)cc(-c2cc3c(Nc4cccc(S(C)(=O)=O)c4)nccc3n2C)c1	-13.9	.	.	.	.
COc1cccc(N2CCN(c3ncnc4c3c(-c3ccccc3)cn4-c3ccc(C)cc3)CC2)c1	-62.9*	-4.7%	.	-1.6%	.
CN1/C(=C\C(=O)C[n+]2cccc(C(N)=O)c2)C(C)(C)c2ccccc21	-32.9	-6.8%	19.1%	-17.5%	7.1%
CC[C@@H](O)C[C@H]1CCC[C@@]2(C[C@@H]3OC(=O)/C=C/[C@@](C)(O)[C@@H](O)[C@H](C)[C@@H](O)[C@H](OC4CCC(N(C)C)C(C)O4)[C@@H](O)[C@](C)(O)CCCCC/C=C/[C@@H]4CC(C)(C)O[C@@]4(O)C[C@H](O2)[C@H]3C)O1 (some centres undefined)	-96.9*	.	.	?	?
CCS(=O)(=O)c1ccc2oc(SCC(=O)NCCC3=CCCCC3)nc2c1	-102.8*	?	-5.3%	?	3.0%
CCOC(=O)c1ccc(N2C(=O)c3n[nH]c(-c4ccco4)c3C2c2ccc(OCC)cc2)cc1 (centres undefined)	-87.6*	3.3%	.	?	.
COC(=O)[C@@H]1CCCN1C(=O)c1cnn(-c2ncc3c(n2)-c2ccccc2CCC3)c1C1CC1	.	.	.	9.4%	.
CC1CCN(S(=O)(=O)N2CCCC(C(=O)NCc3ccc(F)cc3)C2)CC1 (centres undefined)	-22.8	-4.2%	35.3%	-17.7%	6.5%
O=C(NCc1cccnc1)c1cccc(NS(=O)(=O)c2ccc(Br)cc2)c1	-38.1	5.0%	-24.0%	-23.1%	12.6µM*
CC(C)(C)n1nnnc1C(c1cccs1)N(Cc1cccnc1)Cc1ccccc1Cl (centres undefined)	-19.6	-9.8%	20.1%	-14.0%	10µM*
CC(C)(C)OC(=O)N(Cc1ccccc1)Cc1ccccc1OCc1ccc(NC(=O)C2CCC2)cc1	-90.2*	.	.	-28.0%	?
COc1ccc(/C=C2\SC(=S)N(CCCC(=O)NNC(=O)c3ccccc3O)C2=O)cc1	-75.2*	-2.7%	-36.0%	4.47µM*	?
O=C(/C=C1\NC2(CCCC2)Cc2ccccc21)C(=O)N/N=C/c1ccccc1O	-71.0*	?	-29.1%	4.4%	?
COc1ccc(N2C(=O)/C(=C/c3ccc([N+](=O)[O-])cc3)C=C2c2ccccc2)cc1	-101.0*	?	-29.5%	.	?
SMILES	HCMV antiviral	AmpC inh detg	AmpC no deterg	FMDV inh	HCV inhibitor
CC[C@@]1(c2ccccc2OC)ON(c2ccccc2C(F)(F)F)C1=O	?	1.0%	-12.7%	31.6µM*	?
O=C(N/N=C/c1c[nH]c2ccccc12)c1ccccc1Cl	101.9	-0.5%	-25.2%	36.9%	?
CCN(CC)S(=O)(=O)c1ccc(N2C(=O)CC2(/C=C/c2ccccc2)C(=O)NC2CCCC2)cc1 (centres undefined)	-31.7	-15.5%	-32.8%	-15.5%	8.2%
Cc1ccc2c(CNCc3cccc(Cl)c3)c(C(=O)O)n(Cc3ccc(F)cc3Cl)c2c1	6.8	-0.4%	.	-0.7%	.
O=C(Nc1cccc(S(=O)(=O)N2CCCC2)c1)C1CCCN1C(=O)c1cccs1 (centres undefined)	-35.8	1.4%	-33.9%	-1.3%	?
O=c1[nH]c2ccccc2c2ccccc12	15.8	-7.1%	-15.4%	-3.4%	14.1µM*
CCOC(=O)N1CCC(NC(=O)c2cc(COc3ccccc3SC)on2)CC1	-38.8	?	79.5%	0.0%	15.8µM*
C[C@@H]1CN([C@H](C)CO)C(=O)c2cc(Br)cnc2O[C@H]1CN(C)C(=O)c1ccc(F)cc1	-9.0	.	.	.	.
CCOC(=O)c1ccc(N2C(=O)c3n[nH]c(-c4ccco4)c3C2c2cccc(OC)c2)cc1 (centres undefined)	-10.4	0.6%	.	?	.
Cc1ccc(N(CCCCN2C(=O)c3ccccc3C2=O)C(=O)c2ccc(Cl)s2)cc1	-62.5*	?	-25.2%	0.0%	?
COc1cccc(Cn2c(=O)n(-c3ccccc3C)c(=O)c3c2c2cc(C)ccc2n3C)c1	-68.2*	11.2%	.	-23.9%	.
Cc1ccc(C)c2c(N)c3c(nc12)CCCCC3 (tested in a mixture with another compound)	-70.4*	-0.7%	-26.5%	-25.1%	?
CCCn1c(N)c(C(=O)CSc2nc3ccccc3s2)c(=O)[nH]c1=O	-66.1*	2.1%	-27.8%	?	?
O=C(NC1CCCCC1)c1nccnc1-c1ccc(C(F)(F)F)cc1	33.3	.	.	.	.
CSCCC(NC(=O)c1ccccc1Br)C(=O)N1CCN(C/C=C/c2ccccc2)CC1 (centres undefined)	-82.7*	.	.	-29.3%	?
Cc1sc2ncnc(N3CCC(C(=O)Nc4ccc(Br)cc4Br)CC3)c2c1C	-16.4	?	-14.4%	20µM*	?
Cn1cccc1C1C=C(c2ccc(C(C)(C)C)cc2)Nc2ncnn21 (centres undefined)	-80.4*	.	.	-57.6%	?
CCc1ccc2oc(-c3ccc(C)c(NC(=O)c4cc([N+](=O)[O-])ccc4N4CCOCC4)c3)nc2c1	?	0.7%	.	-7.5%	.
CCOC(=O)C1(CCOc2ccccc2)CCN(C(=O)CCSC)CC1	-4.6	.	.	-8.5%	-2.8%
Cc1oc(-c2ccccc2NC(=O)c2ccccn2)nc1CNC(=O)c1cccc(C#CC(C)(C)O)c1	.	.	.	27.6%	.
CCCSCCCNC(=O)c1ccc(C)c(NC(=O)c2nsc3ccccc23)c1	-22.7	2.6%	.	-7.7%	.
CN(C)c1ccccc1C(=O)c1ccccc1N(C)C	74.9	-2.2%	-12.1%	82.7%	3.98µM*
